From PubChem BioAssay AID1159580 (chemical genetic matrix, 2015)
About 2,000 (36%) of roughly 5,500 compounds were called active. Inconclusive results (about 18%) are left out. Rule as the data show it: active = normalized growth mostly below about 0.91 (no sharp cut-off); inconclusive = no clear call, values can overlap the other calls; inactive = mostly above about 0.92. The list shows a part of the results.

Assay: chemical genetic growth profiling, strain panel (AID 1159580);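 also: tested at 20 µM; growth read once vehicle control cultures reached saturation at 30 °C; 1 = growth at the plate median or of vehicle wells; lower values mean less growth of the strain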
Settings: S. cerevisiae deletion strains, growth OD

Measured: normalized growth

N=c1ccn2c(n1)OC1C(O)C(CO)OC12 (stereo unspecified)
inactive: locus YAL021C, strain ccr4, stronger effect = lower value 1.01 | locus YAL026C, strain drs2, stronger effect = lower value 1.02 | locus YAL030W, strain snc1, stronger effect = lower value 0.991 | locus YBL061C, strain skt5, stronger effect = lower value 1.01 | locus YBR009C, strain hhf1, stronger effect = lower value 1.01 | locus YBR023C, strain chs3, stronger effect = lower value 0.995 | locus YBR171W, strain sec66, stronger effect = lower value 1.01 | locus YBR231C, strain swc5, stronger effect = lower value 1.01 | locus YBR279W, strain paf1, stronger effect = lower value 1.01 | locus YCL011C, strain gbp2, stronger effect = lower value 1.01 | locus YCL016C, strain dcc1, stronger effect = lower value 1 | locus YCL061C, strain MRC1, stronger effect = lower value 0.986 | locus YCL069W, strain vba3, stronger effect = lower value 1.01 | locus YCR088W, strain abp1, stronger effect = lower value 1.01 | locus YDL005C, strain med2, stronger effect = lower value 0.986 | locus YDL040C, strain nat1, stronger effect = lower value 0.986 | locus YDR001C, strain nth1, stronger effect = lower value 1.01 | locus YDR069C, strain doa4, stronger effect = lower value 1.01 | locus YDR137W, strain rgp1, stronger effect = lower value 1.02 | locus YDR159W, strain sac3, stronger effect = lower value 1 | locus YDR195W, strain ref2 0.976 | locus YDR297W, strain sur2, stronger effect = lower value 0.986 | locus YDR334W, strain swr1, stronger effect = lower value 1 | locus YDR335W, strain msn5, stronger effect = lower value 1 | locus YDR392W, strain spt3, stronger effect = lower value 1.01 | locus YEL003W, strain gim4, stronger effect = lower value 1 | locus YEL037C, strain rad23, stronger effect = lower value 0.995 | locus YEL061C, strain CIN8 (second series), stronger effect = lower value 1.01 | locus YER015W, strain faa2, stronger effect = lower value 1.01 | locus YER016W, strain bim1, stronger effect = lower value 1 | locus YER111C, strain swi4, stronger effect = lower value 0.981 | locus YER155C, strain BEM2 (second series), stronger effect = lower value 1.01 | locus YFR010W, strain ubp6, stronger effect = lower value 0.998 | locus YGL167C, strain pmr1, stronger effect = lower value 1 | locus YGL173C, strain kem1, stronger effect = lower value 0.996 | locus YGL227W, strain vid30, stronger effect = lower value 1.02 | locus YGL240W, strain doc1, stronger effect = lower value 0.978 | locus YGL253W, strain hxk2, stronger effect = lower value 1 | locus YHR013C, strain ard1, stronger effect = lower value 1.01 | locus YHR027C, strain rpn1, stronger effect = lower value 1.01 | locus YHR142W, strain chs7, stronger effect = lower value 1.01 | locus YJL092W, strain hpr5, stronger effect = lower value 1.01 | locus YJL095W, strain BCK1 (second series), stronger effect = lower value 1 | locus YJL115W, strain asf1, stronger effect = lower value 1.01 | locus YJL129C, strain trk1, stronger effect = lower value 1.02 | locus YJL154C, strain vps35, stronger effect = lower value 1 | locus YJL164C, strain tpk1, stronger effect = lower value 1 | locus YJL166W, strain qcr8, stronger effect = lower value 0.982 | locus YKL160W, strain elf1, stronger effect = lower value 1 | locus YKR026C, strain gcn3, stronger effect = lower value 1.02 | locus YKR091W, strain srl3, stronger effect = lower value 1 | locus YLL001W, strain dnm1, stronger effect = lower value 0.998 | locus YLL026W, stronger effect = lower value 1 | locus YLL041C, strain sdh2, stronger effect = lower value 1 | locus YLR027C, strain aat2, stronger effect = lower value 1.01 | locus YLR221C, strain rsa3, stronger effect = lower value 0.993 | locus YLR258W, strain gsy2, stronger effect = lower value 1.01 | locus YLR262C, strain YPT6 (second series), stronger effect = lower value 1.02 | locus YLR320W, strain mms22, stronger effect = lower value 1.01 | locus YLR342W, strain FKS1, stronger effect = lower value 1.01 | locus YLR357W, strain rsc2, stronger effect = lower value 0.946 | locus YLR370C, strain arc18, stronger effect = lower value 1.01 | locus YLR384C, strain iki3, stronger effect = lower value 1 | locus YML120C, strain ndi1, stronger effect = lower value 0.993 | locus YMR058W, strain fet3, stronger effect = lower value 0.998 | locus YMR125W, strain sto1, stronger effect = lower value 0.995 | locus YMR129W, stronger effect = lower value 0.987 | locus YMR205C, strain PFK2, stronger effect = lower value 1.01 | locus YMR231W, strain pep5, stronger effect = lower value 1.01 | locus YNL071W, strain lat1, stronger effect = lower value 1.02 | locus YNL209W, strain ssb2, stronger effect = lower value 1 | locus YNL248C, strain rpa49, stronger effect = lower value 1.01 | locus YNL322C, strain KRE1 (second series), stronger effect = lower value 1.01 | locus YNR049C, strain mso1, stronger effect = lower value 1 | locus YOR001W, strain rrp6, stronger effect = lower value 1.01 | locus YOR070C, strain gyp1, stronger effect = lower value 1.01 | locus YOR080W, strain dia2, stronger effect = lower value 0.996 | locus YOR083W, strain WHI5, stronger effect = lower value 1.01 | locus YOR106W, strain vam3, stronger effect = lower value 1.02 | locus YOR265W, strain rbl2, stronger effect = lower value 0.993 | locus YOR270C, strain vph1, stronger effect = lower value 1.04 | locus YOR290C, strain snf2, stronger effect = lower value 1.01 | locus YPL051W, strain arl3, stronger effect = lower value 1 | locus YPL078C, strain atp4, stronger effect = lower value 0.996 | locus YPL106C, strain sse1, stronger effect = lower value 0.981 | locus YPL240C, strain hsp82, stronger effect = lower value 1.02
